High-throughput results: PubChem, National Center for Advancing Translational Sciences (NCATS)
NPC1 prom act: activates the NPC1 promoter | 2.4% of 320,000 active | Huh7 NPC1 promoter luciferase reporter, 24 h | Potency, µM (highest dose often 9.22 µM), for the others: at the highest dose activation, actives largely listed as activators | AID 485313; also: % of control where 0% means no effect; nearly all actives have a fitted effect of over 60% in size
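Compounds in DMSO were transferred onto Huh7 NPC1-luciferase reporter cells pre-incubated 2 h; after 24 h at 37 °C, Amplite reagent was dispensed and luminescence recorded 10 min later.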
Rab9 prom act: activates the Rab9 promoter; AID 485297; Huh7 Rab9 promoter-luciferase reporter, luminescence, 24 h; Potency, µM (top dose mostly 9.22 µM), for inactives: at the highest dose activation, negative = inhibition, hits mostly activators; 2.8% of 320,000 active; also: % of control where 0% means no effect; nearly all actives have a fitted effect of over 60% in size
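Huh7 reporter line, Rab9 promoter upstream of luciferase. Compound exposure 24 h at 37 °C in reduced-serum medium with 10% FBS. Read-out: luminescence.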
KinaseGlo FLuc: blocks Kinase-Glo luciferase, a counter-screen artifact | 0.28% of 200,000 active | Kinase-Glo luciferase, ATP luminescence, 8 min | Potency, µM (doses to about 38.3 µM), for inactives: at the highest dose activity change, negative = inhibition, actives largely listed as inhibitors | Q27757; also: % is scaled to controls: 0 for no effect and ±100 for the full control effect; nearly all actives have a fitted effect of over 60% in size
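Light output from Kinase-Glo luciferase with luciferin and 10 uM ATP in 50 mM imidazole pH 7.2, KCl, MgCl2, Tween 20, BSA; compound pin-delivered, 8-min ambient incubation, then luminescence read.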
SMN2 splice enh: increases expression of the SMN2 splice variant; HEK293 SMN2-luciferase splicing reporter, luminescence, 30-36 h; Potency, µM (top dose mostly 46.1 µM), without a hit: top-dose activity change, positive = activation, usual class: activators; 2.8% of 210,000 active; also: % of control where 0% means no effect; nearly all actives have a fitted effect of over 55% in size
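HEK293 cells carry an SMN2 […]–luciferase reporter in which exon 7 inclusion puts luciferase in frame. Cells were plated 10-12 h before compound addition, then incubated 30-36 h at 37C. ONE-Glo luminescence was read; sodium butyrate at 4.5 mM final served as control.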
ELG1 genotoxic: genotoxicity induction in ELG1-luciferase HEK293T cells; HEK293T ELG1-luciferase reporter, luminescence, 16 h; Potency, µM (top dose mostly 46 µM), without a hit: top-dose activity change, positive = activation, usual class: activators; 1.3% of 330,000 active; also: % of control where 0% means no effect; nearly all actives have a fitted effect of over 60% in size
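HEK293T cells expressing luciferase-tagged ELG1 were treated with compound or DMSO for 16 hr at 37°C. Luciferase activity was then read after 30 min with ONE-Glo at room temperature; rising signal flags genetic stress.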
FLuc modulator: firefly luciferase modulation, counter-screen for miR-21 project; 6.9% of 360,000 active; Potency, µM (series often up to 57.5 µM), for the others: at the highest dose activity change, negative = inhibition, hits mostly inhibitors; AID 588342; purified FLuc, Km substrates, luminescence inhibition;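 also: plate controls were vehicle for no effect and reference inhibitor for full effect; nearly all actives have a fitted effect of over 55% in size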
Target sequence (P08659 whole entry, looked up): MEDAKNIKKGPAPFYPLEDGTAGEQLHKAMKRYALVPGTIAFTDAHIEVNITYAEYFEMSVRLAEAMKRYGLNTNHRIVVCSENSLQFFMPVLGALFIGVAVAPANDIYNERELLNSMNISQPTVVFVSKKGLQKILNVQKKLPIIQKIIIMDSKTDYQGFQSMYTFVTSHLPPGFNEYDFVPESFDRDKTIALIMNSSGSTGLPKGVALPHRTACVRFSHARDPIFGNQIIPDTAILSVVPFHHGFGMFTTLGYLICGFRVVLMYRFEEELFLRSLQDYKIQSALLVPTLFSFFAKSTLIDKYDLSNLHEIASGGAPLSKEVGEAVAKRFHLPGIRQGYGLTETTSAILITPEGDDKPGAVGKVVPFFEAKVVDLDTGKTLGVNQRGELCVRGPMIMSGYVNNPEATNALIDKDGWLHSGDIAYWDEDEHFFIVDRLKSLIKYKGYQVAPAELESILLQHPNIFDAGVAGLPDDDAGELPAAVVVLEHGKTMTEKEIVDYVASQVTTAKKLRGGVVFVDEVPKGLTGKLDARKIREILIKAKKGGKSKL
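Purified P. pyralis luciferase (10nM final) with 10uM D-luciferin and 10uM ATP (Km levels) in 50mM Tris acetate pH 7.5, 10mM Mg acetate, 0.01% Tween-20, 0.05% BSA; qHTS 6-point titration, ~60 µM downward; luminescence read.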
* hit, by the source's call; ? = inconclusive; . = no result shown; [ ] = dose if it differs, or a comment. An excerpt weighted towards active compounds, which were near 7.4% of everything screened. Calls follow the shape of the dose curve; as a rule, active = well fitted curve in the direction sought with a large enough effect; inconclusive = small, poorly fitted or top-dose-only effect, or another doubt; inactive = no such curve, though single readings can be large; an effect the other way counts as inactive or inconclusive. Potency is read from the fitted curve at half-maximal effect.

SMILES | NPC1 prom act | Rab9 prom act | KinaseGlo FLuc | SMN2 splice enh | ELG1 genotoxic | FLuc modulator
Cc1ccn2c(Nc3ccc4c(c3)OCO4)c(-c3ccco3)nc2c1 | . | . | . | 15.0% | . | 6.01µM*
O=C(Cc1ccc(Cl)cc1)Nc1ccc(C(=O)N2CCCCC2)cc1 | 9.6% | -0.6% | . | . | 11.6% | 26.9µM*
O=C(Nc1cccc(F)c1)NC1CC2CCCC(C1)N2C1CC1 (stereo not given) | -0.9% | 2.6% | -3.3% | 15.3% | 2.4% | 1.5%
Cc1noc(C)c1C(=O)N1CCC2(CCCN(C(=O)Nc3ccccc3)C2)CC1 | . | . | 0.6% | -7.3% | . | .
COC(=O)c1cc2occc2n1Cc1ccc(F)cc1Cl | . | . | . | 9.0% | . | -9.0%
Nc1cccc2c1C(=O)N(CCOc1ccc(F)cc1)C2=O | 1.78µM* | 1.58µM* | . | . | 2.06µM* | 2.69µM*
Cc1ccc(NC(=O)c2cccc(NC3=NC4CS(=O)(=O)CC4S3)c2)cc1C (stereo not given) | 1.3% | -4.1% | . | . | 4.4% | 13.5µM*
O=C(CCC1N=C2c3ccccc3N=C(SCc3ccc(F)cc3)N2C1=O)NCc1ccc(F)cc1 (stereo not given) | . | . | . | . | . | 1.0%
Oc1cccc(/C=C/c2ccc3cccc(O)c3n2)c1 | ? | 13.3% | . | . | ? | 1.51µM*
COc1cccc2c1nc(C)c1cc(C)oc12 | 20.0% | 27.1% | -2.3% | ? | ? | 21.3µM*
CCOC(=O)c1ccc(N2Cc3ccccc3C2=NC(=O)c2cccs2)cc1 | 8.1% | 4.9% | -1.6% | 14.1% | ? | ?
COc1ccc(Br)cc1CNC(=O)C(C)n1nc(C)n2c(cc3occc32)c1=O (stereo not given) | . | . | . | 9.8% | . | -12.6%
O=C(Nc1ccn(Cc2ccccc2)n1)c1cccc(Cn2cc([N+](=O)[O-])cn2)c1 | 4.3% | 3.9% | -3.5% | -12.7% | -6.7% | 15.1µM*
CN(C)c1ccc(C(=O)Nc2cccc(S(=O)(=O)N3CCCC3)c2)cc1 | 23.2% | ? | . | . | 1.2% | 1.69µM*
CSCCC(NC(=O)c1cccc([N+](=O)[O-])c1)c1nc2ccccc2[nH]1 (stereo not given) | -1.7% | 0.8% | -0.1% | 12.9% | -0.6% | -7.5%
COc1ccc(C(=O)O/N=C(\N)c2ccncc2)cc1OC | -1.4% | 9.7% | -4.1% | 17.1% | 17.4% | -12.3%
Cc1nnc(NCc2ccc(F)cc2)c2c1nnn2Cc1ccccc1Cl | . | . | . | -0.8% | . | -0.7%
Cc1cccc(NC(=O)c2cc(S(=O)(=O)NCc3ccc4c(c3)OCO4)ccc2F)c1C | . | . | . | . | . | 0.6%
COc1ccccc1C(=O)Nc1ccc(C(=O)c2ccccc2)cc1 | -5.4% | ? | -0.8% | -4.6% | 3.7% | 13.5µM*
Cc1c(C(=O)Nc2ccccc2)csc1-c1ccccc1 | 1.12µM* | 0.708µM* | -19.0% | 12.6µM* | 3.66µM* | 0.213µM*
COC(=O)COc1ccc2c(=O)c(-c3ccccc3)coc2c1 | 2.9% | 1.3% | . | . | -1.9% | 16.9µM*
Clc1cccc(/C=N/Nc2nnc(Cl)c3ccccc23)c1 | ? | 20.9% | -6.2% | 12.2% | 8.7% | ?
Cc1cccc(N=C2NC(=O)/C(=C/c3cccn3C)S2)c1 | 9.8% | 13.7% | . | . | 15.6% | 12µM*
CCN(CC)c1ccc(/C=N/Nc2nc3ccccc3[nH]2)c(O)c1 | -30.0% | -28.0% | 13.9% | -72.9% | ? | 7.57µM*
CCOC(=O)c1ccc(NC(=O)CSc2cc(-c3ccccc3)nc(C)n2)cc1 | . | . | . | . | . | -14.0%
SMILES | NPC1 prom act | Rab9 prom act | KinaseGlo FLuc | SMN2 splice enh | ELG1 genotoxic | FLuc modulator
CCc1ccc2c(c1)[C@H]1OCC[C@H]1[C@@H](c1cccs1)N2 | -15.5% | -22.5% | 8.8% | -22.9% | 2.7% | 15.1µM*
COC(=O)c1ccc2nc(NC(=O)C3CCCCC3)sc2c1 | 0.891µM* | 0.316µM* | 0.1% | . | ? | ?
O=C(CSc1nc2c([nH]c3ccccc32)c(=O)n1-c1ccc(F)cc1)NC1CCCCC1 | . | . | . | . | . | -4.3%
COc1ccc(/C=N/NC(=O)CCSc2nc3ccccc3s2)cc1OC | -2.3% | -5.7% | 3.1% | 18.2% | -0.9% | 21.3µM*
Cc1cc(C(=O)COC(=O)C2=NN(c3ccccc3)C(=O)CC2)c(C)n1CC(F)(F)F | -1.9% | 1.2% | 1.8% | -1.3% | 3.2% | -16.3%
COCCn1c(C)cc(C(=O)COC(=O)c2[nH]c(C)c(C(C)=O)c2C)c1C | -1.7% | -5.1% | . | . | -1.5% | -17.2%
O=C(Nc1cc2c(cc1Br)OCCCO2)c1ccccc1 | 3.55µM* | 3.98µM* | 1.0% | 15.8µM* | ? | 13.5µM*
